Measurements taken from the supplement of paper PMC10338343.
± gives the standard deviation. The full ranking holds about 8,200 sequences; the median of “pre-steady-state target cleavage rate” is about 0.024, and the highest 2% start at about 1.3. The sample holds the highest values, similar sequences and a random draw of the others, so the mix is not that of the screen.

Test system: MIWI (PIWIL1) piRISC loaded with L1MC piRNA (30 nt)
Test: pre-steady-state target cleavage rate (min^-1); MIWI and MILI are mouse PIWI proteins and EfPiwi is from a freshwater sponge; tags in brackets are library labels; higher = faster piRNA-guided slicing of the target
Details: guide: L1MC piRNA 5'p-UAACUAAAUACUAUGCAAGCUGUAGGUCCU
Method: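 Cleave-'n-Seq: a library of target RNAs (target site embedded in constant flanks, ACAGCATTCCGCGTTAGTGATATCCG... 5' flank; DNA-blocked outside the site) at 0.1 nM was incubated with 1 nM active mouse MILI or MIWI piRISC (synthetic 5'-monophosphorylated piRNA guide) with or without 500 nM mouse GTSF1 at 33 °C for 1 min to 16 h. Uncleaved targets were sequenced and normalised to non-target controls, and the pooled three trials were fitted to a burst-and-steady-state model to give the pre-steady-state cleavage rate (min^-1; k3 is constrained to at most 1e-4). Sequence is the target site only; target names encode pairing extent (gX:gY) and contiguous / 1-mismatch / 2-mismatch / bulge geometry. Fits with R² ≤ 0 are excluded.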

[1] = auxiliary factor: 500 nM mouse GTSF1
[2] = auxiliary factor: none (no GTSF1)

UCCACGUACAGCUAGCAUAGUAUUUAGUUA
pre-steady-state target cleavage rate [1]: 0.815 ± 0.028
pre-steady-state target cleavage rate [2]: 0.0177 ± 0.0033

AGGACCUACAGCUUGGAUAGUAUUUUGUUA
pre-steady-state target cleavage rate [1]: 1.05 ± 0.077
pre-steady-state target cleavage rate [2]: 0.0416 ± 0.0083

UGGACCUCAGCUUGCAUAGUAUUUAGUUA
pre-steady-state target cleavage rate [1]: 1.43 ± 0.094
pre-steady-state target cleavage rate [2]: 0.055 ± 0.011

UCCUGGAUGUGCAUGCAUUGUAUUUAGUUA
pre-steady-state target cleavage rate [1]: 0.00495 ± 0.0033

UGGACCUACAGCUUGCAUAGUUAUUACAAA
pre-steady-state target cleavage rate [1]: 0.0207 ± 0.0062

UCCUGGAUGUCGAACGUAAGUAUUUAGUAUA
pre-steady-state target cleavage rate [1]: < 0.0001

UCCUGGAACACCUUGCUUAGUAUUUAGUUA
pre-steady-state target cleavage rate [1]: 0.239 ± 0.032
pre-steady-state target cleavage rate [2]: 0.00546 ± 0.0019

UCCUGCUACACCUUGCAUAGUAUUUACAAA
pre-steady-state target cleavage rate [1]: 0.245 ± 0.056

UCGACCUACAGCAUGCAUUGUAUUUAGUUA
pre-steady-state target cleavage rate [1]: 0.944 ± 0.04
pre-steady-state target cleavage rate [2]: 0.0101 ± 0.0026

UCCUGGUACAGCUUGCAUAGUAUUUAGUUA [g2:g24:cont:t1A]
pre-steady-state target cleavage rate [1]: 0.82 ± 0.041
pre-steady-state target cleavage rate [2]: 0.0692 ± 0.013

UCCACCUACAGCUUGAAUAGUAUUUAGUUA
pre-steady-state target cleavage rate [1]: 1.01 ± 0.035
pre-steady-state target cleavage rate [2]: 0.0277 ± 0.0053

UCCUCGUACAGCUUGCAAAGUAUUUAGUUA
pre-steady-state target cleavage rate [1]: 1.32 ± 0.048
pre-steady-state target cleavage rate [2]: 0.0595 ± 0.012

UCCUGCUACAGCUUGCAUAGUUAUUUAGUUA
pre-steady-state target cleavage rate [1]: 0.073 ± 0.013
pre-steady-state target cleavage rate [2]: 0.00386 ± 0.0025

UCCUGCUACAGGUUGCAUAGUAUUUACAAA
pre-steady-state target cleavage rate [1]: 0.117 ± 0.028

UGGACCUACAGCUAGCAUAGUAUUUAGUUA
pre-steady-state target cleavage rate [1]: 1.41 ± 0.074
pre-steady-state target cleavage rate [2]: 0.0334 ± 0.0077

UGGACGUACAGCUUGCAUUGUAUUUAGUUA
pre-steady-state target cleavage rate [1]: 0.79 ± 0.05
pre-steady-state target cleavage rate [2]: 0.0432 ± 0.01

AGGACCUACAGCUUGCAUACUUUUUAGUUA
pre-steady-state target cleavage rate [1]: 0.0575 ± 0.011
pre-steady-state target cleavage rate [2]: 0.00783 ± 0.0023

UCCUGGAUGAGCUUGCAUAGUAUUUAUUUA
pre-steady-state target cleavage rate [1]: 0.267 ± 0.055
pre-steady-state target cleavage rate [2]: 0.025 ± 0.0077

UCCUGCUACAGCUUGCAUAGUAUAAUGUAA
pre-steady-state target cleavage rate [1]: 0.188 ± 0.038

UCAACCUACAGCUUGCAUAGUAUUUAGUUA
pre-steady-state target cleavage rate [1]: 1.43 ± 0.04
pre-steady-state target cleavage rate [2]: 0.0646 ± 0.011

AGGACCUUCAGCUUGCAUUGUAUUUAGUUA
pre-steady-state target cleavage rate [1]: 0.966 ± 0.031
pre-steady-state target cleavage rate [2]: 0.0424 ± 0.01

UCGACGUACAGCUUGCAUAGUAUUUAGUAA
pre-steady-state target cleavage rate [1]: 1.01 ± 0.062
pre-steady-state target cleavage rate [2]: 0.0599 ± 0.011

UCCUGGAACAGCUUGCAUUGUAAUUAGUUA
pre-steady-state target cleavage rate [1]: 0.375 ± 0.032
pre-steady-state target cleavage rate [2]: 0.018 ± 0.006

UCCUGCAACAGCUUGCAAAGUAUUUAGUUA
pre-steady-state target cleavage rate [1]: 1.32 ± 0.076
pre-steady-state target cleavage rate [2]: 0.0463 ± 0.01

UCCACCUACAGCUUGCAUAGUUUUUAGAUA
pre-steady-state target cleavage rate [1]: 0.16 ± 0.029
pre-steady-state target cleavage rate [2]: 0.0077 ± 0.0023

UCCUCCUACAGCUUGCAUACUAUUAAGUUA
pre-steady-state target cleavage rate [1]: 0.147 ± 0.022
pre-steady-state target cleavage rate [2]: 0.00892 ± 0.0014

UGGUCCUACUGCUUGCAUAGUAUUUAGUUA
pre-steady-state target cleavage rate [1]: 1.22 ± 0.05
pre-steady-state target cleavage rate [2]: 0.0687 ± 0.01

UGGACCUACAGCUACCAUAGUAUUUAGUUA
pre-steady-state target cleavage rate [1]: 0.493 ± 0.043
pre-steady-state target cleavage rate [2]: 0.00241 ± 0.0021

UCCUGUUACAGCUUGCAUAGUAUUUAGUUA
pre-steady-state target cleavage rate [1]: 1.28 ± 0.058
pre-steady-state target cleavage rate [2]: 0.0747 ± 0.013

UGGACCUACAGCUUGCAUAGUAUUUCAGUUA
pre-steady-state target cleavage rate [1]: 0.468 ± 0.06
pre-steady-state target cleavage rate [2]: 0.0318 ± 0.0065

UCCAGCUACAGCUUGGAUAGUAUUUAGUUA
pre-steady-state target cleavage rate [1]: 1.31 ± 0.12
pre-steady-state target cleavage rate [2]: 0.0456 ± 0.0069

UCCUGCAACAGCAUGCAUAGUAUUUAGUUA
pre-steady-state target cleavage rate [1]: 1.36 ± 0.087
pre-steady-state target cleavage rate [2]: 0.0331 ± 0.0088

UCGACCACAGCUUGCAUAGUAUUUAGUUA
pre-steady-state target cleavage rate [1]: 1.22 ± 0.051
pre-steady-state target cleavage rate [2]: 0.0643 ± 0.011

AGGACCUACAGCUUGCAUAGUAUUUAGUUG [g2:g30:cont:t1G]
pre-steady-state target cleavage rate [1]: 0.455 ± 0.046
pre-steady-state target cleavage rate [2]: 0.0773 ± 0.018

UGGACCUACAUGCUUGCAUAGUAUUUAGUUA
pre-steady-state target cleavage rate [1]: 0.925 ± 0.054
pre-steady-state target cleavage rate [2]: 0.0601 ± 0.013

AGGAGCUACAGCUUGCAUAGUAUUUAGUAA
pre-steady-state target cleavage rate [1]: 1.02 ± 0.092
pre-steady-state target cleavage rate [2]: 0.0616 ± 0.012

UCCAUCUACAGCUUGCAUAGUAUUUAGUUA
pre-steady-state target cleavage rate [1]: 0.731 ± 0.031
pre-steady-state target cleavage rate [2]: 0.0538 ± 0.0076

UCCAGGAACAGCUUGCAUAGUAUUUACAAA
pre-steady-state target cleavage rate [1]: 0.328 ± 0.041
pre-steady-state target cleavage rate [2]: 0.00665 ± 0.0019

UGGACCUACAGCUUGCAUAGUAUUUAGUUA [g2:g29:cont:t1A]
pre-steady-state target cleavage rate [1]: 1.61 ± 0.09
pre-steady-state target cleavage rate [2]: 0.0718 ± 0.013

UGGACCUACAGCUUUGCAUAGUAUUUAGUUA
pre-steady-state target cleavage rate [1]: 1.43 ± 0.11
pre-steady-state target cleavage rate [2]: 0.0449 ± 0.011

UGCACCUACAGGUUGCAUAGUAUUUAGUUA
pre-steady-state target cleavage rate [1]: 0.859 ± 0.15
pre-steady-state target cleavage rate [2]: 0.0244 ± 0.0052

UGGACCUACAGCUUGCAUAGUAUUUAGUUU [g2:g29:cont:t1U]
pre-steady-state target cleavage rate [1]: 1.62 ± 0.082
pre-steady-state target cleavage rate [2]: 0.0974 ± 0.02

UGGACCUACAGCUUGCAUAGCAUUUAGUUA
pre-steady-state target cleavage rate [1]: 0.379 ± 0.025
pre-steady-state target cleavage rate [2]: 0.0275 ± 0.0061

UCCUCCUACAGCUUGUCAUAGUAUUUAGUUA
pre-steady-state target cleavage rate [1]: 0.44 ± 0.046

UCCACCUACAGCCUGCAUAGUAUUUAGUUA
pre-steady-state target cleavage rate [1]: 1.15 ± 0.033
pre-steady-state target cleavage rate [2]: 0.0634 ± 0.01

UCCUCCUACAGCUGUGCAUAGUAUUUAGUUA
pre-steady-state target cleavage rate [1]: 1.18 ± 0.064
pre-steady-state target cleavage rate [2]: 0.0204 ± 0.0047

UCCACCUACACCAUGCAUAGUAUUUAGUUA
pre-steady-state target cleavage rate [1]: 0.719 ± 0.036
pre-steady-state target cleavage rate [2]: 0.0161 ± 0.003

AGGACCUACAGCAAGCAUAGUAUUUAGUUA
pre-steady-state target cleavage rate [1]: 1.2 ± 0.069
pre-steady-state target cleavage rate [2]: 0.0105 ± 0.0035

UGGACCUACAGCAUCCAUAGUAUUUAGUUA
pre-steady-state target cleavage rate [1]: 0.102 ± 0.017
pre-steady-state target cleavage rate [2]: 0.00273 ± 0.002

UCCUGGAUCAGCUUGCAUAGUAUUUAGUUG [g2:g22:cont:t1G]
pre-steady-state target cleavage rate [1]: 1.05 ± 0.12
pre-steady-state target cleavage rate [2]: 0.0362 ± 0.0084

UCCUGGAUGAGCUUGCAUAGUAUAUUGUUA
pre-steady-state target cleavage rate [1]: 0.165 ± 0.021
pre-steady-state target cleavage rate [2]: 0.0157 ± 0.004

UCCUACUACAGCUUGCAUAGUAUUUAGUUA
pre-steady-state target cleavage rate [1]: 0.886 ± 0.036
pre-steady-state target cleavage rate [2]: 0.057 ± 0.0085

UCCUCCUACAGCUUGCUUAGUAUAUAGUUA
pre-steady-state target cleavage rate [1]: 0.617 ± 0.034
pre-steady-state target cleavage rate [2]: 0.0104 ± 0.0032

UCCUGGUUCAGCUUGGAUAGUAUUUAGUUA
pre-steady-state target cleavage rate [1]: 0.791 ± 0.063
pre-steady-state target cleavage rate [2]: 0.0603 ± 0.014

UCGACCUUGAGCUUGCAUAGUAUUUAGUUA
pre-steady-state target cleavage rate [1]: 0.789 ± 0.057
pre-steady-state target cleavage rate [2]: 0.0478 ± 0.0086

UCCUGGUCACAGCUUGCAUAGUAUUUAGUUA
pre-steady-state target cleavage rate [1]: 0.818 ± 0.034
pre-steady-state target cleavage rate [2]: 0.0939 ± 0.022

UGGACCUACUGCUUGCAUUGUAUUUAGUUA
pre-steady-state target cleavage rate [1]: 0.868 ± 0.041
pre-steady-state target cleavage rate [2]: 0.0358 ± 0.009

AGACCUACAGCUUGCAUAGUAUUUAGUUA
pre-steady-state target cleavage rate [1]: 1.46 ± 0.052
pre-steady-state target cleavage rate [2]: 0.0902 ± 0.017

UCCUGCUACUGCUUGCUUAGUAUUUAGUUA
pre-steady-state target cleavage rate [1]: 0.49 ± 0.039
pre-steady-state target cleavage rate [2]: 0.0208 ± 0.003

UCUACCUACAGCUUGCAUAGUAUUUAGUUA
pre-steady-state target cleavage rate [1]: 1.4 ± 0.043
pre-steady-state target cleavage rate [2]: 0.0731 ± 0.013

AGGACCUACAUGCUUGCAUAGUAUUUAGUUA
pre-steady-state target cleavage rate [1]: 0.767 ± 0.056
pre-steady-state target cleavage rate [2]: 0.0684 ± 0.013
